Data from the supplement of paper PMC11732987, “Enantioselective OTUD7B fragment discovery through chemoproteomics screening and high-throughput optimisation” (Communications Chemistry, 2025).

How the values were obtained:
Assay in all cases: log2 ratio of Biotin-Ahx-Ub-VS probe labelling (fragment/DMSO); higher = less target engagement (more negative = stronger competition), active = hit call of the paper (q ≤ 0.05, log2 ratio ≤ -1)
Settings in all cases: compound concentration: 200 uM; treatment time: 3 h
USP19 = target: T1, USP19 (UniProt O94966)
T1 sequence (whole entry): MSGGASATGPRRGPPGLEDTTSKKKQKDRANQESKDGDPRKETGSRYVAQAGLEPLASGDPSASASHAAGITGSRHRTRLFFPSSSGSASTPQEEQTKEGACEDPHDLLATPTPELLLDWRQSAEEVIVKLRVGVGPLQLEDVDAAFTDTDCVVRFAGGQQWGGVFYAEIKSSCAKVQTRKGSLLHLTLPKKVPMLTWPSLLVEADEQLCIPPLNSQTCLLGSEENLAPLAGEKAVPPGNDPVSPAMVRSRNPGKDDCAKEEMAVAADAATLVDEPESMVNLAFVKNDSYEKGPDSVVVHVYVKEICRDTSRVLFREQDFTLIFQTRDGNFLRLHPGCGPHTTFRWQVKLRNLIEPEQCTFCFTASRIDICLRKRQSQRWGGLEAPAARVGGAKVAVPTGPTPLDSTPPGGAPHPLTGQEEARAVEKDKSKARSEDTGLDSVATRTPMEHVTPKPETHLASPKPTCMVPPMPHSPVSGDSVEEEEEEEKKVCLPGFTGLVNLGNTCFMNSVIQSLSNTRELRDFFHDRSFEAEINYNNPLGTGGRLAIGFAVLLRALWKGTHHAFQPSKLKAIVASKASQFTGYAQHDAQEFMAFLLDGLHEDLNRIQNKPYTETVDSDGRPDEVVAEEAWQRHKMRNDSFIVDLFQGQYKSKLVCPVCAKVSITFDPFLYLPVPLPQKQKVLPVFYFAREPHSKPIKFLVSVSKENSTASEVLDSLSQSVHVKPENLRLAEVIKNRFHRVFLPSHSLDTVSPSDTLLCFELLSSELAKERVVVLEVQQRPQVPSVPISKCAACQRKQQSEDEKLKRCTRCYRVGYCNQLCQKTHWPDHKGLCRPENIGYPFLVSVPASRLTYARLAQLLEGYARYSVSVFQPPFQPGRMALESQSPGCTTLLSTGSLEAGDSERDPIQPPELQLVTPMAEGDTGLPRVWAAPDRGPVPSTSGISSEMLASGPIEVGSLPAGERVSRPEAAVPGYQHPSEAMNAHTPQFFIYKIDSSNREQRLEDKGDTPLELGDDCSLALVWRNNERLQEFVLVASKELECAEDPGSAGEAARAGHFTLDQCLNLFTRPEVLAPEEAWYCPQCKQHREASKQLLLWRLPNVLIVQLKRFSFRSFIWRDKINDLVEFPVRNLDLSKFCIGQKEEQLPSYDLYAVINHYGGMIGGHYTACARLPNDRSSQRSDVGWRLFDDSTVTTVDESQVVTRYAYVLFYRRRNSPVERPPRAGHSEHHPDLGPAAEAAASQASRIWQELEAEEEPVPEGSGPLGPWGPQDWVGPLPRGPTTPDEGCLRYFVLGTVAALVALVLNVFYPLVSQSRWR
Method in brief: (§1)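 Labelled DUBs from HEK293T lysate were NeutrAvidin-enriched, digested with LysC and trypsin, and run by diaPASEF LC-MS/MS. Before that, each 495 µg sample in Tris/CHAPS/IGEPAL buffer with protease inhibitors was treated in triplicate with fragment at 200 µM or vehicle for 3 h, then with Biotin-Ahx-Ub-VS at 0.5 µM final for 1 h. Values are average log2 ratios of fragment over vehicle by unpaired t-test, based on global-median-normalised Spectronaut label-free quantities from proteins with ≥2 unique peptides.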

USP22 = target: T2, USP22 (UniProt Q9UPT9)
T2 sequence (whole entry): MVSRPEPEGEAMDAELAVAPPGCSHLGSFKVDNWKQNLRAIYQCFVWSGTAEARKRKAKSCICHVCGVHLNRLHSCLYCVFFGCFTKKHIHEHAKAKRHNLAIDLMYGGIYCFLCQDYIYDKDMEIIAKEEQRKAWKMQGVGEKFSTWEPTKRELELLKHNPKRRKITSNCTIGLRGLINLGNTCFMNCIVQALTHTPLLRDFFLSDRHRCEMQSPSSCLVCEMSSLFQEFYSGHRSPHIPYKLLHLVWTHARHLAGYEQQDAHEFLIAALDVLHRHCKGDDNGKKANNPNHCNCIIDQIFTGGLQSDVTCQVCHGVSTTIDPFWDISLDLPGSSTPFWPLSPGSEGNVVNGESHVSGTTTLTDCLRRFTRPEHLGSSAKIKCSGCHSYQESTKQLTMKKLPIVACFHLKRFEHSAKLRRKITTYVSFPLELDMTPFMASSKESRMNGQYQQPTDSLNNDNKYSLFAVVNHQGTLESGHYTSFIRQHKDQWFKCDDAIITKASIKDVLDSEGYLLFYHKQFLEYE
Method in brief: as §1

USP24 = USP24 (UniProt Q9UPU5)
Sequence of USP24 (Q9UPU5 whole entry): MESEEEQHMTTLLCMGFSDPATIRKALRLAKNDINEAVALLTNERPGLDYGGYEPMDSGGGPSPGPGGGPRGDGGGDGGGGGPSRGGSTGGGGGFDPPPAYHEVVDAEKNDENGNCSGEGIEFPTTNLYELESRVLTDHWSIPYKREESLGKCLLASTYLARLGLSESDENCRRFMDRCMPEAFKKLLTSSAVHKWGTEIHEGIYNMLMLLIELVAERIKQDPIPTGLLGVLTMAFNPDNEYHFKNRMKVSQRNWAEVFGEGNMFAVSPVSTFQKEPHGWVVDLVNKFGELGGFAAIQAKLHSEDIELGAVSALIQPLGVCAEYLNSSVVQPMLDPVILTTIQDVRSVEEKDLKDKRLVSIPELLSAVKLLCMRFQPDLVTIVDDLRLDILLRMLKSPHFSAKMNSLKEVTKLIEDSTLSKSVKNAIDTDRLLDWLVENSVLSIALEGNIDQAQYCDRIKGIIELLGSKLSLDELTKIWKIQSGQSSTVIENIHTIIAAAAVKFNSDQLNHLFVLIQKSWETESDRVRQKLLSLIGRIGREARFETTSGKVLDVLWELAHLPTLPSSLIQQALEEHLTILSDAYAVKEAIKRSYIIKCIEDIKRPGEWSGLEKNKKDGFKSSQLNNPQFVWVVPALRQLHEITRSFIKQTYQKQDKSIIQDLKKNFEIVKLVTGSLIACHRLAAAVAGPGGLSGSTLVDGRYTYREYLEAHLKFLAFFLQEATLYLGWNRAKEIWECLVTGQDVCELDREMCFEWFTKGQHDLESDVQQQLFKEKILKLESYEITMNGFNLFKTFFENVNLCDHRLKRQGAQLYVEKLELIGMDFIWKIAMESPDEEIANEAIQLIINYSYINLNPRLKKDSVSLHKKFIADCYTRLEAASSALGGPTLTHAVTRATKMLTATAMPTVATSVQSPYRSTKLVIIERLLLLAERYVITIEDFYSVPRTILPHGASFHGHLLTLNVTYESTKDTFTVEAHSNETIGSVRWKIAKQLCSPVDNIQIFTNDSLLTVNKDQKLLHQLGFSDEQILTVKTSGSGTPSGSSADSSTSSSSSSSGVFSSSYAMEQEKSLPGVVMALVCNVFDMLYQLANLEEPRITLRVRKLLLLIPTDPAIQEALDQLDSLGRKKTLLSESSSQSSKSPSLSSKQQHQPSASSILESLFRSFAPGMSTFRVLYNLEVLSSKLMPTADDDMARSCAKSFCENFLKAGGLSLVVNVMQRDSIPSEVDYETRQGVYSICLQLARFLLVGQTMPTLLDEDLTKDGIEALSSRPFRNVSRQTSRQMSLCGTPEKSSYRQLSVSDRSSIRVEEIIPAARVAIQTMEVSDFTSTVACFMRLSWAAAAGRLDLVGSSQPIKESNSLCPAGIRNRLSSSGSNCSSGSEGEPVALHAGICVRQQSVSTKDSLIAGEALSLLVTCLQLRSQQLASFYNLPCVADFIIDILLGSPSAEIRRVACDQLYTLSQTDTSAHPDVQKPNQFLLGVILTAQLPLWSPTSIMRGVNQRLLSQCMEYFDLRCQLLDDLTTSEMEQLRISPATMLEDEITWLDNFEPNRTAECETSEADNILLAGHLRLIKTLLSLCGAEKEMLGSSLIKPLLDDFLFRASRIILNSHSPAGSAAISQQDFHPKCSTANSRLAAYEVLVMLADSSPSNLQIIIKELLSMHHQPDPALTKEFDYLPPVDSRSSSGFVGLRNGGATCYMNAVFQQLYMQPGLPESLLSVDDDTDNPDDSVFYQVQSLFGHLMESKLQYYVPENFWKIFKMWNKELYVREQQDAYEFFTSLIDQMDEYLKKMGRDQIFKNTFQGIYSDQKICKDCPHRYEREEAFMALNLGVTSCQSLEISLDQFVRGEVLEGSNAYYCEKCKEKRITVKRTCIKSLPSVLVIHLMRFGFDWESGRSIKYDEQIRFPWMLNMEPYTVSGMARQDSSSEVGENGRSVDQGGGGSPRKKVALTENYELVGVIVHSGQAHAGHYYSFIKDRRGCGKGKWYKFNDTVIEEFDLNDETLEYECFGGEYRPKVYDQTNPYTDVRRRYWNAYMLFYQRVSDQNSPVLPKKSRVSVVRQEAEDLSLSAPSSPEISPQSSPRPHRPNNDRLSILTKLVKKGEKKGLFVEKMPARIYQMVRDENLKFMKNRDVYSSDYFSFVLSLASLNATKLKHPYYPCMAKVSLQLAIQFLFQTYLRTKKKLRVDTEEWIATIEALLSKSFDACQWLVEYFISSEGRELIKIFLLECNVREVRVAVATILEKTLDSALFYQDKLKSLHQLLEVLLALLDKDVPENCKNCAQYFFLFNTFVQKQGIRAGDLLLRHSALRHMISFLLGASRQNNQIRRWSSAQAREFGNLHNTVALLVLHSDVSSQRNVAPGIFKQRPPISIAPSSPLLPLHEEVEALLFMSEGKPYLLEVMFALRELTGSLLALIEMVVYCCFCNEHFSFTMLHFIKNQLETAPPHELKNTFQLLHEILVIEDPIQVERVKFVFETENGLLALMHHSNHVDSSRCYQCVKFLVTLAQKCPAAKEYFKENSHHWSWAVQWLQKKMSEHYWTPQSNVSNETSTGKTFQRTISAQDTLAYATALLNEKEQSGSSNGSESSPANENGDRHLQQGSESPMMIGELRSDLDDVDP
Method in brief: as §1

USP25 = target: T3, USP25 (UniProt Q9UHP3)
T3 sequence (whole entry): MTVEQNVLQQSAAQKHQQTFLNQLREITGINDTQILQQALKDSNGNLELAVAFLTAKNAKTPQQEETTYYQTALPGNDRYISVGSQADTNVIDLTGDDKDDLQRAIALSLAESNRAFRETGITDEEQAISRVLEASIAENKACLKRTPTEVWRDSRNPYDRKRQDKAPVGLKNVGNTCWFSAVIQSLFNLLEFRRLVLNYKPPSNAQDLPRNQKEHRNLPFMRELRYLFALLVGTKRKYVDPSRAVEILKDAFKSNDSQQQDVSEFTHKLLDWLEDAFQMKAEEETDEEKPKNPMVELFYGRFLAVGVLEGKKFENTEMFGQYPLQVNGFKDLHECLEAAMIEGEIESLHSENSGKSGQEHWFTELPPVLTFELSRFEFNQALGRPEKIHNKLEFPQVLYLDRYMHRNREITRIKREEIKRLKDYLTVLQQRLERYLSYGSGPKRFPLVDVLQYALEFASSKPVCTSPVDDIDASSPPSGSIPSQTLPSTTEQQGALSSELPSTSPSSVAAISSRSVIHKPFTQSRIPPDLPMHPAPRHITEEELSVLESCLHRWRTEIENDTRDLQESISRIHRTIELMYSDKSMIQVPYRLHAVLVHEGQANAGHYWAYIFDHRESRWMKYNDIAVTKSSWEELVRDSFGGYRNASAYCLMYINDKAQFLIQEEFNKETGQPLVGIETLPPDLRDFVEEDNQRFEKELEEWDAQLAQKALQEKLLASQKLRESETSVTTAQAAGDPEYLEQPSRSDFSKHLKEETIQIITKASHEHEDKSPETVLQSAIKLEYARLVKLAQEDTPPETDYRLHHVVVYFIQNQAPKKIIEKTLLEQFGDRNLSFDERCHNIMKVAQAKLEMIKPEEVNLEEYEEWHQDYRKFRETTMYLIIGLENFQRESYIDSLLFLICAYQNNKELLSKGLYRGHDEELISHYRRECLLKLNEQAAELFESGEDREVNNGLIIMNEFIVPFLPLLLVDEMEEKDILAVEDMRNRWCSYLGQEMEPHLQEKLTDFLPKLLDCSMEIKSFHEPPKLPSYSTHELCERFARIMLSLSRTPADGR
Method in brief: as §1

USP28 = target: T4, USP28 (UniProt Q96RU2)
T4 sequence (whole entry): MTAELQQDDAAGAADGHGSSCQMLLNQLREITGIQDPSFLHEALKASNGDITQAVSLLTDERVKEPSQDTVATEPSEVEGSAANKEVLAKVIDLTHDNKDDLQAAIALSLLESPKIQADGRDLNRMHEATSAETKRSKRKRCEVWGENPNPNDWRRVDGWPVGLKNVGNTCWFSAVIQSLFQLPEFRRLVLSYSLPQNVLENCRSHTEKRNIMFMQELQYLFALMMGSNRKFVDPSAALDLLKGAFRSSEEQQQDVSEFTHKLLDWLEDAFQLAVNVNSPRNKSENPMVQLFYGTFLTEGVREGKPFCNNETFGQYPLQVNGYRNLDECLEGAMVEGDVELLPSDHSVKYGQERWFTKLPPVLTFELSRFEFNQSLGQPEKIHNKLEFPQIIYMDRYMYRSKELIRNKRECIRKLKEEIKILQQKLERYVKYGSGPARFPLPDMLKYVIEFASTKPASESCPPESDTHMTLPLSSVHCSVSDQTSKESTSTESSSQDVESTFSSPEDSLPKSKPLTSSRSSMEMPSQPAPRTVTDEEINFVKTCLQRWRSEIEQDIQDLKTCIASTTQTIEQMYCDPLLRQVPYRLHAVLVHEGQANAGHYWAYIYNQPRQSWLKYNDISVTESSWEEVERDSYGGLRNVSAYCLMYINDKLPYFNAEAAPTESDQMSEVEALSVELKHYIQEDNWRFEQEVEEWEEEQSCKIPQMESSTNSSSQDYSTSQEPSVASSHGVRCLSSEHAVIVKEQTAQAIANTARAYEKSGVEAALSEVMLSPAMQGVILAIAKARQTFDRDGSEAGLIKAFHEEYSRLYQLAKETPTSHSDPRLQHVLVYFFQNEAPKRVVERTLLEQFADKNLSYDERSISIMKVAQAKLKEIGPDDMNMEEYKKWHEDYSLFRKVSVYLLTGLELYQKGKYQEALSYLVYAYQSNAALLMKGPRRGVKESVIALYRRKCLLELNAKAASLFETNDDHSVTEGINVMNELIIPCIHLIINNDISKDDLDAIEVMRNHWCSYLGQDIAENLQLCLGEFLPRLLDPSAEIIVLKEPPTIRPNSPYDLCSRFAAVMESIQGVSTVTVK
Method in brief: as §1

Measured: log2 ratio of Biotin-Ahx-Ub-VS probe labelling

Cc1nc(CNC(=O)CCl)c2ccccn12.Cl
inactive: USP19 -0.106 | USP22 0.0129 | USP24 -0.108 | USP25 -0.0552 | USP28 -0.23
